Source: PubChem BioAssay (Tox21)
Where “and” joins values, the source holds several entries; their conditions need not be identical. Identical values can stand only once. Records with an inconclusive call do not appear. Calls of active or inactive are those of the source. Unless noted, calls come from the whole dose curve; as a rule, active = well fitted curve in the direction sought with a large enough effect in the repeat runs; inconclusive = weak or mixed curves; inactive = no such curve, though single readings can be large; an effect the other way counts as inactive or inconclusive.

How the values were obtained:
[1] = A CellTox Green Cytotoxicity Assay to monitor cytotoxicity in HepG2 cells - 8 hour (AID 1224890); note: nearly all actives have a fitted effect of over 45% in size; note: potency is the fitted concentration of half-maximal effect
Outline: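 Continuous culture of HepG2 cells with a membrane-impermeant DNA dye; rising fluorescence marks dead cells. Compound exposure lasted up to 40 h at 37 C, with reads every 8 h from 0 h.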

[2] = qHTS assay to identify small molecule antagonists of the estrogen receptor alpha (ER-alpha) signaling pathway using the BG1 cell line in the presence of 0.1 nM 17-beta-estradiol - cell viability counter screen (AID 1259241); note: nearly all actives have a fitted effect of over 40% in size
Outline: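 Viability in VM7Luc4E2 cells after 22 hr compound exposure under 0.1 nM 17beta-estradiol stimulation, by CellTiter-Fluor.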

[3] = qHTS assay to identify small molecule antagonists of the androgen receptor (AR) signaling pathway using the MDA cell line in the presence of 0.5 nM R1881 - cell viability counter screen (AID 1259242); note: nearly all actives have a fitted effect of over 45% in size
Outline: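 Fluorescence from CellTiter-Fluor, which reports protease activity of live cells, was read 30 min after reagent addition to MDA-kb2 cells that had been incubated 16 hr with compound and 0.5 nM R1881.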

[4] = target: Androgen receptor (Homo sapiens) (UniProt P10275); experiment: qHTS assay to identify small molecule antagonists of the androgen receptor (AR) signaling pathway using the MDA cell line in the presence of 0.5 nM R1881 (AID 1259243); note: nearly all actives have a fitted effect of over 50% in size; note: potency is the fitted concentration of half-maximal effect
Outline: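 Inhibition of R1881 (0.5 nM final) induced reporter signal was measured in human MDA-kb2 cells; note the MMTV promoter also responds to GR. Exposure lasted 16 hr at 37C.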

[5] = target: Estrogen receptor (Homo sapiens) (UniProt P03372); experiment: qHTS assay to identify small molecule antagonists of the estrogen receptor alpha (ER-alpha) signaling pathway using the BG1 cell line in the presence of 0.1 nM 17-beta-estradiol (AID 1259244); note: nearly all actives have a fitted effect of over 50% in size
Outline: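 Quantitative high-throughput screen in VM7Luc4E2 cells: compound plus 0.1 nM E2 (final), 22 h, 37C, 5% CO2; ONE-Glo added, 30 min room temperature, luminescence measured.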

[6] = qHTS assay to identify small molecule HDAC inhibitors (AID 1259364); note: nearly all actives have a fitted effect of over 45% in size; note: potency is the fitted concentration of half-maximal effect
Outline: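 Endogenous HDAC class I/II activity was measured in wild-type HCT-116 cells by HDAC-Glo luminescence after 2 h compound treatment.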

[7] = qHTS assay to identify small molecule HDAC inhibitors - cell viability counter screen (AID 1259365); note: series mostly up to about 92 µM; nearly all actives have a fitted effect of over 50% in size
Outline: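 Cytotoxicity was gauged in wild-type HCT-116 cells after a brief 2hr treatment with DMSO-dissolved compounds at 37C and 5% CO2, using CellTiter-Glo luminescence developed for 30min at room temperature.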

[8] = qHTS assay to identify small molecule phospholipidosis (PLD) inducers (AID 1259344; active = well fitted curve in the direction sought with a large enough effect; an effect the other way counts as inactive or inconclusive)
Outline: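 Phospholipidosis is scored by imaging LipidTOX-stained pits in HepG2 cells exposed to compound for 24 h at 37 C; pit counts and integrated intensities per well and per cell serve as outputs.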

[9] = qHTS assay to identify small molecule agonists of the sonic hedgehog signaling (Shh) pathway - cell viability counter screen (AID 1259366); note: nearly all actives have a fitted effect of over 50% in size
Outline: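 Stable Gli1-Luc NIH/3T3 clone, 2,000 cells/well. Compound exposure 24hr at 37C. Read-out: CellTiter-Fluor fluorescence.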

[10] = qHTS assay to identify small molecule antagonists of the sonic hedgehog signaling (Shh) pathway - cell viability counter screen (AID 1259367); note: nearly all actives have a fitted effect of over 55% in size
Outline: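 Cells: 3T3 Gli1-Luc, 2,000/well, 4 hr pre-incubation. Compounds in DMSO, then conditioned medium. Incubation 24 hr, 37C, 5% CO2. CellTiter-Fluor at 23 hr, 1 hr, fluorescence.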
% is set by controls: 0 for no effect and ±100 for the full control effect.

Chain of Estrogen receptor (Homo sapiens) (P03372 whole entry, looked up): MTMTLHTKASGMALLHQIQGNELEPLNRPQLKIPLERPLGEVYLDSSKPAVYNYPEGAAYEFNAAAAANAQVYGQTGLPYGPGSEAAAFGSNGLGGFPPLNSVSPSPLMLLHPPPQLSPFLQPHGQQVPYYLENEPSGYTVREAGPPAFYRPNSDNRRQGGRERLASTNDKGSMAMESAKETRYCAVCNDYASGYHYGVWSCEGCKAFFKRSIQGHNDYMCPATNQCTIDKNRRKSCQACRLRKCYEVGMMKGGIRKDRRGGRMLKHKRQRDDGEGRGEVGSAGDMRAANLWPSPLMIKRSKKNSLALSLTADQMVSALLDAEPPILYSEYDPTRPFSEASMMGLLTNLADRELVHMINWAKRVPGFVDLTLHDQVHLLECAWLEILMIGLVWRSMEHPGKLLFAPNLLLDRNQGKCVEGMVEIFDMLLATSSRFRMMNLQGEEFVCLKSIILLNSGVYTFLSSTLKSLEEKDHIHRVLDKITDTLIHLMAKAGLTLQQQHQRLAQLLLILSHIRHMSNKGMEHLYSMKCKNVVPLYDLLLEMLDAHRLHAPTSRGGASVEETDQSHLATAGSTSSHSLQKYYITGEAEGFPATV
Chain of Androgen receptor (Homo sapiens) (P10275 whole entry, looked up): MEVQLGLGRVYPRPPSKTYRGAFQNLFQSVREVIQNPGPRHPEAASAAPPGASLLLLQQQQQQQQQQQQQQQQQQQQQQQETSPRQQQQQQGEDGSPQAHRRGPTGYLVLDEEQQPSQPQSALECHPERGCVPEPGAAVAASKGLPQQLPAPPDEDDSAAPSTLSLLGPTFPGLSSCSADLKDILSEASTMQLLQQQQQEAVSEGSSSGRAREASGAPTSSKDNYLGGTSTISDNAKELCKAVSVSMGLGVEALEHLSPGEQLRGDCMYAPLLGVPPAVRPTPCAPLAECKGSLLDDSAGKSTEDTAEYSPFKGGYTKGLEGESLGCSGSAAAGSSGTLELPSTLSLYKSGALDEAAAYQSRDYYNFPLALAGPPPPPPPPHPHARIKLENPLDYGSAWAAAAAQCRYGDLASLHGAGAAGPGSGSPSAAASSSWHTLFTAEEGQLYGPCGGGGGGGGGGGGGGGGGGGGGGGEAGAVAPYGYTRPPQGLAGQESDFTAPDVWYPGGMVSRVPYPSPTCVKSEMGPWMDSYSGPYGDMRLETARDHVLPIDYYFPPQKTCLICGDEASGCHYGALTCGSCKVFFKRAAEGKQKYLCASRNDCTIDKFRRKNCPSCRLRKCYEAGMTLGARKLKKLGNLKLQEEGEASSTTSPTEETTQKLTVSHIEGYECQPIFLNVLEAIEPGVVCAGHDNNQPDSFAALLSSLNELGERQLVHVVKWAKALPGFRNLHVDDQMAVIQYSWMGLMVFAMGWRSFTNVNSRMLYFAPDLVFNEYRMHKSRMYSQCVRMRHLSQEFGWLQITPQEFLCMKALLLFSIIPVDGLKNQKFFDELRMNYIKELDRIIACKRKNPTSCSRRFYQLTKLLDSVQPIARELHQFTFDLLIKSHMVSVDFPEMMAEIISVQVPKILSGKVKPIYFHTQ

C=C(C)C(=O)OCCCCCCCC(C)C
inactive: Potency [1] | outcome [2] | Potency [3] | Potency [4] | outcome [5] | Potency [6] | outcome [7]

CCN1CCC[C@H]1CNC(=O)c1cc(S(N)(=O)=O)ccc1OC
inactive: Potency [1] | outcome [2] | Potency [3] | Potency [4] | Potency [8] | Potency [6] | Potency [9] | Potency [10]

CC(=O)Nc1ccc(S(N)(=O)=O)cc1
inactive: Potency [1] | outcome [2] | Potency [3] | Potency [4] | outcome [5] | Potency [6] | Potency [9] | Potency [10]

CC(=O)OCC(CCn1cnc2cnc(N)nc21)COC(C)=O
inactive: Potency [1] | outcome [2] | Potency [3] | Potency [4] | outcome [5] | Potency [8] | Potency [6] | outcome [7] | Potency [9] | Potency [10]

FC1(F)C(F)(F)C(F)(F)C2(F)C(F)(F)C(F)(F)C(F)(F)C(F)(F)C2(F)C1(F)F (stereo not drawn)
inactive: Potency [1] | outcome [2] | Potency [3] | Potency [4] | outcome [5] | Potency [8] | Potency [6] | outcome [7] | Potency [9] | Potency [10]

CCn1nc(C(=O)O)c(=O)c2cc3c(cc21)OCO3
inactive: Potency [1] | outcome [2] | Potency [3] | Potency [4] | outcome [5] | Potency [8] | Potency [6] | outcome [7] | Potency [9] | Potency [10]

O=C(O)COc1nn(Cc2ccccc2)c2ccccc12
inactive: Potency [1] | outcome [2] | Potency [3] | Potency [4] | outcome [5] | Potency [8] | Potency [6] | outcome [7] | Potency [9] | Potency [10]

CC(NC(CCc1ccccc1)C(=O)O)C(=O)N1C(=O)N(C)CC1C(=O)O (stereo not drawn)
inactive: Potency [1] | outcome [2] | Potency [3] | Potency [4] | Potency [6] | outcome [7] | Potency [9] | Potency [10]

CC(C)NC(=O)NC(C)C
inactive: Potency [1] | outcome [2] | Potency [3] | Potency [4] | outcome [5] | Potency [6] | outcome [7] | Potency [9] | Potency [10]

CN1N=C(C(N)=O)CCC1=O
inactive: Potency [1] | outcome [2] | Potency [3] | Potency [4] | outcome [5] | Potency [6] | outcome [7] | Potency [9] | Potency [10]

CN(C)CCCSc1ccccc1NC(=O)/C=C/c1ccccc1
active: Potency [1] 19 µM | Potency [6] 8.41 µM
inactive: outcome [2] | Potency [3] | outcome [5] | Potency [8] | outcome [7] | Potency [9] | Potency [10]

CC(C)(CC(=O)O)C(=O)O
inactive: Potency [1] | outcome [2] | Potency [3] | Potency [4] | outcome [5] | Potency [6] | outcome [7] | Potency [9] | Potency [10]

ClC(Cl)(Br)Br
inactive: Potency [1] | outcome [2] | Potency [3] | Potency [4] | outcome [5] | Potency [6] | outcome [7] | Potency [9] | Potency [10]

CCCCOCCOCCOCc1cc2c(cc1CCC)OCO2
inactive: Potency [1] | outcome [2] | Potency [3] | Potency [4] | Potency [8] | Potency [6] | outcome [7] | Potency [9] | Potency [10]

NS(=O)(=O)c1ccc(C(=O)O)cc1
inactive: Potency [1] | outcome [2] | Potency [3] | Potency [4] | outcome [5] | Potency [8] | Potency [6] | Potency [10]

CN1CC(=O)NC1=N
inactive: Potency [1] | outcome [2] | Potency [3] | Potency [4] | Potency [8] | Potency [6] | Potency [9] | Potency [10]

O=c1cc(-c2ccccc2)oc2ccccc12
active: Potency [4] 7.7 µM and 3.83 µM | Potency [6] 24.3 µM and 17.6 µM
inactive: Potency [1] | outcome [2] | Potency [3] | outcome [5] | PLD induction [8] -2.02% [at 3.15 µM] | Potency [9] | Potency [10]

C=C(C)CS(=O)(=O)O
inactive: Potency [1] | outcome [2] | Potency [3] | Potency [4] | outcome [5] | Potency [6] | Potency [9] | Potency [10]

CCN(CC)CCOCCOC(=O)C1(c2ccccc2)CCCC1
inactive: Potency [1] | outcome [2] | Potency [3] | outcome [5] | Potency [8] | Potency [6] | outcome [7]

CCOc1ccc(C(=O)OCCN(CC)CC)cc1
inactive: Potency [1] | outcome [2] | Potency [3] | Potency [4] | Potency [8] | Potency [6] | outcome [7] | Potency [9] | Potency [10]

CCn1ccnc1CC1COc2ccccc2O1 (stereo not drawn)
inactive: Potency [1] | outcome [2] | Potency [3] | Potency [4] | outcome [5] | Potency [8] | outcome [7] | Potency [10]

COC(=O)[C@@H](N)Cc1ccc(O)c(O)c1
inactive: Potency [1] | outcome [2] | Potency [3] | Potency [4] | Potency [8] | Potency [6] | Potency [9] | Potency [10]

NC(=O)COCCN1CCN(C(c2ccccc2)c2ccc(Cl)cc2)CC1 (stereo not drawn)
inactive: Potency [1] | outcome [2] | Potency [3] | Potency [4] | outcome [5] | PLD induction [8] -1.34% [at 1.53 µM] | Potency [6] | outcome [7] | Potency [9] | Potency [10]

CN1CCN(c2cc3c(cc2F)c(=O)c(C(=O)O)cn3-c2ccc(F)cc2)CC1
inactive: Potency [1] | outcome [2] | Potency [3] | Potency [4] | Potency [8] | Potency [6] | outcome [7] | Potency [10]
